Measurements taken from the supplement of paper PMC6555819.

Columns and labels:
Assay in all cases: PBM binding z-score (relative to random genomic background probes); higher = stronger binding; sequences stand for … in GC…GCGATTGACAGCGTAGAATGAAGG
[1] = tested on: FXR:RXRa (NR concentration 270 nM, RXRa partner concentration 90 nM)
Summary of the method: (§1)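 The probes on custom Agilent 4×180K protein-binding microarrays were double-stranded, with 34-nt variable regions bearing direct-repeat seeds, single-nucleotide variants, half-site ablations and random human genomic background sequences. Incubation lasted 1 h with ligand-free nuclear receptor dimers in PBS pH 7.4, 2% milk, 0.02% Triton X-100, 1 mM DTT, 0.2 mg/mL BSA and 0.4 mg/ml salmon testes DNA. Antibodies against each partner (one per run) detected bound dimers, and fluorescence scans were regression-normalized. Binding z-scores take the random background probes as reference.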

[2] = tested on: LXRa:RXRa (NR concentration 270 nM, RXRa partner concentration 90 nM)
Summary of the method: as §1

[3] = tested on: LXRa homodimer (NR concentration 270 nM)
Summary of the method: as §1

[4] = tested on: LXRb:RXRa (NR concentration 270 nM, RXRa partner concentration 90 nM)
Summary of the method: as §1

[5] = tested on: LXRb homodimer (NR concentration 270 nM)
Summary of the method: as §1

[6] = tested on: PPARa:RXRa (NR concentration 270 nM, RXRa partner concentration 90 nM)
Summary of the method: as §1

[7] = tested on: PPARg:RXRa (NR concentration 180 nM, RXRa partner concentration 90 nM)
Summary of the method: as §1

[8] = tested on: PPARg:RXRa 270nM:90nM, anti-RXR (NR concentration 270 nM, RXRa partner concentration 90 nM)
Summary of the method: as §1

[9] = tested on: PPARg:RXRa 30nM:10nM, anti-RXR (NR concentration 30 nM, RXRa partner concentration 10 nM)
Summary of the method: as §1

[10] = tested on: PPARg:RXRa 90nM:30nM, anti-RXR (NR concentration 90 nM, RXRa partner concentration 30 nM)
Summary of the method: as §1

[11] = tested on: PPARg:RXRa DBDmut IVT, anti-RXR (DBD mutation: RXRa K156A/R161A, NR concentration 270 nM, RXRa partner concentration 90 nM)
Summary of the method: as §1

[12] = tested on: PPARg:RXRa IVT, anti-PPARg (NR concentration 270 nM, RXRa partner concentration 90 nM)
Summary of the method: as §1

[13] = tested on: PPARg DBDmut:RXRa IVT, anti-PPARg (DBD mutation: PPARg1 K132A/R137A, NR concentration 270 nM, RXRa partner concentration 90 nM)
Summary of the method: as §1

[14] = tested on: PPARg DBDmut IVT, anti-PPARg (DBD mutation: PPARg1 K132A/R137A, NR concentration 270 nM)
Summary of the method: as §1

[15] = tested on: PPARg homodimer (NR concentration 180 nM)
Summary of the method: as §1

[16] = tested on: PXR:RXRa (NR concentration 270 nM, RXRa partner concentration 90 nM)
Summary of the method: as §1

[17] = tested on: PXR homodimer (NR concentration 270 nM)
Summary of the method: as §1

[18] = tested on: RARa:RXR (NR concentration 270 nM, RXRa partner concentration 90 nM)
Summary of the method: as §1

[19] = tested on: RARa homodimer (NR concentration 270 nM)
Summary of the method: as §1

[20] = tested on: RARb:RXRa (NR concentration 270 nM, RXRa partner concentration 90 nM)
Summary of the method: as §1

Sequence	PBM binding z-score [1]	PBM binding z-score [2]	PBM binding z-score [3]	PBM binding z-score [4]	PBM binding z-score [5]	PBM binding z-score [6]	PBM binding z-score [7]	PBM binding z-score [8]	PBM binding z-score [9]	PBM binding z-score [10]	PBM binding z-score [11]	PBM binding z-score [12]	PBM binding z-score [13]	PBM binding z-score [14]	PBM binding z-score [15]	PBM binding z-score [16]	PBM binding z-score [17]	PBM binding z-score [18]	PBM binding z-score [19]	PBM binding z-score [20]
GGAACGAGGGCATTCAAGTTGATAGCATGGCGAT	1.18	1.46	-0.583	0.241	-0.723	1.52	1.12	0.948	-0.0725	0.427	2.92	2.13	-0.155	-0.574	-0.338	2.92	0.722	0.791	-0.689	1.9
GGCACGAGGGCAAAGTTGATAGCATCTGTCGACG	1.44	1.01	-0.378	0.776	-0.874	3.29	6.13	6.24	4.26	6.86	2.51	2.98	-0.61	-0.775	0.977	1.11	0.289	1.56	-0.644	2.54
CCTCGGAGGACAACAGGAGGTCCGAGCTGCCAGA	-0.13	-0.509	-0.575	-1.1	-0.867	-0.795	-0.182	-0.921	-0.862	-0.99	-0.427	-0.95	-1.85	-2.01	-0.576	-0.914	-0.768	-0.793	-0.318	1.1
CCTACAGGGCCATCAGGTCATTGATATCAACGTT	1.88	1.31	0.875	1.51	-0.272	2	0.835	1.04	0.253	0.77	0.49	1.32	-0.452	-0.51	1.27	1.71	0.581	1.89	0.0859	2.38
TCTCGGAGGACACGAAAGGTCAGATCTCGACATC	3.11	3.81	3.83	3.85	0.385	3.44	1.37	2.81	3.01	2.77	2.03	1.5	-0.0755	-0.793	2.23	3.88	0.563	3.78	0.369	4.15
TCTAGTTGTTCACGGAGGTCACACACGACGGGTA	2.82	3.29	2.83	3.17	0.94	3.66	1.84	2.89	3.43	3.07	1.73	2.51	0.302	1.32	2.67	4.27	1.07	4.45	1.31	3.37
CCTCGGAGGACAGAAGGTCAGACCTGTCCGCTTT	1.44	1.56	0.0539	1.3	-0.489	1.9	0.19	0.86	-0.764	0.0778	0.156	0.0592	-1.1	-2.09	1.39	1.69	-0.272	2.2	-0.193	3.22
